In all, about 2,200 compounds went through this assay and about 1,200 (55%) were called active. The limit is not given here; nearly all actives have IC50 up to about 92 µM. So high a share suggests a set chosen from earlier hits. The list shows a part of the results.

The assay is described as follows: counter assay for TAg ATPase ADP read-out – biochemical, ADP-Hunter, fluorescence, counter-screen (AID 2501).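 Also: purified T antigen ATPase.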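 As to inhibition: 0% = enzyme with vehicle and 100% = reference inhibitor wells; higher means more inhibition.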 The settings on record: series mostly up to 100 µM; inhibition: at the top concentration. For orientation: Counterscreens check selectivity or assay interference.
For orientation: inhibition means the change of the read-out against control, counted positive when it falls. With `C#CCOCCOCCOCCNc1nc(N2CCN(C(=O)CCCCCCCCCCNC(=O)[C@H]([C@@H](C)CC)n3cc(CCCCN=C(N)N)nn3)CC2)nc(N2CCN(C(=O)CCCCCCCCCCNC(=O)[C@H]([C@@H](C)CC)n3cc(CCCCN=C(N)N)nn3)CC2)n1`, the “inhibition” value was 2.94% (inactive).
One may read the IC50 as the concentration that gives 50% inhibition. On to `Oc1ccc(N=Cc2cc(Br)c(N3CCOCC3)o2)cc1`, for which the IC50 was 8.18 µM (active).
For `N#C/C(=C\c1ccc(O)c(O)c1)C(=O)Nc1cccc2ncccc12`, the half-inhibitory concentration (IC50) was 4.88 µM (active).
As for `CC(=O)CC1OC(=O)C(Br)=C1NCc1ccccc1` (stereo unspecified), the “inhibition” value is 6.4% (inactive).
With `OC(COc1ccc2cc(Br)ccc2c1)CN1CCCC1` (stereo unspecified), the “inhibition” value was -8.01% (inactive).
As for `O=C(O)CC(C(=O)O)N1C(=O)/C(=C/C=C/c2ccco2)SC1=S` (stereo unspecified), the “inhibition” value was -2.02% (inactive).
As for `COc1ccc(/C=N/NC(=O)c2ccc(Br)cc2)cc1CN1CCOCC1`, the concentration for half-maximal inhibition (IC50) was 13 µM (active).
`CCN(CC)CCNC(=O)CCCCn1c(=S)[nH]c2c([nH]c3ccc(OC)cc32)c1=O`: the concentration for half-maximal inhibition (IC50) was 4.99 µM (active).
Still for that read-out and setting: with `O=C(CCSc1ccc(Cl)cc1)N1CCN(c2ccc(O)cc2)CC1` the figure was 7.46 µM (active); with `CC(C)(C)c1ccc(OCCC(=O)NNC(=O)c2ccccc2)cc1`, 41.8 µM (active).
Take `Cc1[nH]nc(Nc2ccc(O)cc2)c1[N+](=O)[O-]`: the IC50 is 3.93 µM (active).
For the molecule `Cc1ccc(S(=O)(=O)Nc2nc(C)cc(N/N=C/c3ccc(O)cc3)n2)cc1`, the IC50 was 8.77 µM (active).
On to `O=C1CC(N2CCN(c3ccc(O)cc3)CC2)C(=O)N1Cc1cccs1` (stereo unspecified), for which the half-inhibitory concentration (IC50) was 4.71 µM (active).
Still for that read-out and setting: with `CN(C)c1ccc(NC(=O)CCN2CCN(c3ccccn3)CC2)cc1` the figure was 4.88 µM (active); with `COc1ccc(NCCc2ccccn2)cc1`, 2.41 µM (active); with `COc1cc(/C=C2\N=C3CCCCCN3C2=O)ccc1O`, 3.83 µM (active).
As to `Cc1ccc(-c2cc(-c3ccco3)c(C#N)c(=O)[nH]2)cc1`, the “inhibition” value is -5.39% (inactive).
Regarding `COc1cc(/C=N/N=C(\N)c2nonc2N)ccc1O`, the half-inhibitory concentration (IC50) is 4.89 µM (active).
Turning to `Cc1ccc2cn[nH]c2c1N`, the IC50 is 6.68 µM (active).
For `COc1ccc(CNS(=O)(=O)c2ccc(F)c(C(=O)Nc3ccc(OC)cc3)c2)cc1`, the “inhibition” value was 4.99% (inactive).
Still for that read-out and setting: with `CC1=C(C#N)c2nc(N)c(C#N)c(C)c2/C1=C\c1ccc(-c2ccccc2C(=O)O)o1` the figure was 24.6% (inactive).
Consider `CCOc1cc(/C=C2\SC(=O)N=C2N)ccc1O`, for which the half-maximal inhibitory concentration (IC50) was 4.18 µM (active).
On to `O=C1NN(c2ccccc2)C(=O)/C1=C/c1ccc(-c2cccc(C(=O)O)c2)o1`, for which the half-maximal inhibitory concentration (IC50) is 14.1 µM (active).
Take `Cn1cccc1/C=N/NC(=O)c1cccc(OC(F)(F)C(F)F)c1`: the “inhibition” value is -48.6% (inactive).
On the same count and under the same terms, with `O=C(Nc1nc(-c2ccco2)c(-c2ccco2)s1)c1ccco1` the figure was 6.22% (inactive).
On to `CCOC(=O)c1[nH]c2ccccc2c1NC(=S)Nc1cccc(C)c1C`, for which the IC50 is 29 µM (active).
Turning to `COc1cc(O)ccc1C(=O)CCc1ccc(O)cc1`, the 50% inhibitory concentration (IC50) is 6.75 µM (active).
Consider `O=C1CC(c2ccccc2)c2cccc(F)c21` (stereo unspecified), for which the “inhibition” value is -11.6% (inactive).
Turning to `CC(C)OCCCNC1=C(Cl)C(=O)c2ccccc2C1=O`, the “inhibition” value is -6.77% (inactive).
Regarding `CN1C(=O)NC(c2ccc(O)cc2)C2=C1CN(c1ccc(O)cc1)C2=O` (stereo unspecified), the half-inhibitory concentration (IC50) is 4.84 µM (active).
The same measure, in the same setting: with `COc1ccc(N=c2scc(C)n2CCCN2CCCC2=O)cc1` the figure was 6.36 µM (active).
Same read-out and setting: with `Cc1ccc(-n2sc3ccccc3c2=O)cc1S(=O)(=O)N1CCCCC1` the figure was 24.1 µM (active); with `Oc1ccc(-c2cn3ccccc3n2)cc1O`, 5.62 µM (active).
Regarding `CCOC(=O)c1c(N)ssc1=S`, the “inhibition” value is 20.8% [at 12.5 µM] (inactive).
As to `CN(C)c1ccc(NC(=O)CC2NCCNC2=O)cc1` (stereo unspecified), the half-maximal inhibitory concentration (IC50) was 4.71 µM (active).
Still for that read-out and setting: with `CCOc1ccc(CN2CCN(Cc3cccc4c3OCO4)CC2CCO)cc1` (stereo unspecified) the figure was 2.23 µM (active); with `Oc1ccc(O)cc1`, 7.46 µM (active).
Still for that read-out and setting: with `Oc1ccc(-c2nc3ccccn3c2NCc2ccco2)cc1` the figure was 3.24 µM (active).
For `NC1=NC(=O)/C(=C\c2ccco2)S1`, the “inhibition” value is -29.7% (inactive).
Same read-out and setting: the figure for `N#Cc1c(Nc2ccccc2C(F)(F)F)s[nH]c1=O` is -19.1% (inactive); for `CCc1ccccc1N1CSC2=C(C#N)C(c3ccccc3F)CC(=O)N2C1` (stereo unspecified) it is 15.7% (inactive).
Consider `COc1cc(/C=N\NC(=O)C2CC3C=CC2C3)ccc1O` (stereo unspecified), for which the IC50 is 7.58 µM (active).
`CC(C)(C)n1nc2c(c1NC(=O)c1ccccc1S(=O)(=O)C(F)F)CS(=O)(=O)C2`: the “inhibition” value is -36.9% (inactive).
For the molecule `COC1=C/C(=C/c2c(N)n3nc(CC(=O)N4CCCCC4)sc3nc2=O)C=CC1=O`, the IC50 is 7.89 µM (active).
`O=C(O)c1ccc(-n2c(-c3cc(-c4ccco4)[nH]n3)n[nH]c2=S)cc1`: the “inhibition” value is 27.3% (inactive).
For the molecule `Nc1ccc(-c2nc3cc(N)ccc3n2CCO)cc1`, the IC50 is 9.16 µM (active).
Turning to `CCCNC(=O)c1ccc2c(=O)c(O)c(-c3cccc(Br)c3)[nH]c2c1`, the “inhibition” value was 22.1% (inactive).
On the same count and under the same terms, with `CN(Cc1ccno1)Cc1cn(C)nc1-c1ccc(Oc2ccccc2)cc1` the figure was 0.89% (inactive); with `N#Cc1c(Nc2ccccc2Cl)s[nH]c1=O`, 27.8% (inactive).
In the case of `COc1cc(/C=C2\C(C)=C(C#N)c3nc(N)c(C#N)c(C)c32)ccc1OCC(=O)O`, the “inhibition” value is 25.9% (inactive).
On the same count and under the same terms, with `O=C1CCCCN1CCC(=O)N1CCCC(Nc2ccccc2)C1` (stereo unspecified) the figure was -15.5% (inactive).
On to `CCOC(=O)c1c(NC(=O)/C=C/C(=O)O)sc(C)c1-c1ccc(Cl)cc1`, for which the “inhibition” value was -27.3% (inactive).
Consider `CC1C/C(=C/c2ccco2)C(=O)/C(=C/c2ccco2)C1` (stereo unspecified), for which the “inhibition” value is 28.2% (inactive).
Take `CCOC(=O)N1CCN(c2cc(NCCC(=O)O)c3c4c(onc24)-c2ccccc2C3=O)CC1`: the half-maximal inhibitory concentration (IC50) is 8.63 µM (active).
Still for that read-out and setting: the figure for `NC(=O)c1ccc(N2CCN(c3ccc(O)cc3)CC2)c([N+](=O)[O-])c1` is 7.83 µM (active).
On to `Oc1ccc(C2=Nn3c(nnc3-c3ccco3)SC2)cc1O`, for which the IC50 is 4.93 µM (active).
The same measure, in the same setting: with `Nc1ccc2nc(-c3cccs3)[nH]c2c1` the figure was 3.65 µM (active).
Still for that read-out and setting: the figure for `COc1cc(/C=N\NC(=O)c2ccc(Cn3nc([N+](=O)[O-])c(Cl)c3C)o2)ccc1O` is 6.71 µM (active).
For the molecule `O=S(=O)(Nc1c(S(=O)(=O)c2ccccc2)c2nc3ccccc3nc2n1C1CCCCC1)c1ccccc1`, the “inhibition” value is -19.5% (inactive).
`Cc1cccc(NC(=S)N2CCCN(c3ncccc3[N+](=O)[O-])CC2)c1`: the “inhibition” value was -0.13% (inactive).
The same measure, in the same setting: the figure for `CCOC(=O)c1ccc(NC(=O)CC2NCCNC2=O)cc1` (stereo unspecified) is -11.5% (inactive).
Turning to `CCOC(=O)c1sc(N)nc1C(C)C`, the “inhibition” value was 22.1% (inactive).
On the same count and under the same terms, with `N#C/C(=C\c1cccc(Cl)c1)C(=O)c1ccccc1` the figure was -20.2% (inactive); with `N#CC(C#N)=C1C=CC=CN1/C(=C\c1ccco1)C(=O)c1ccc(Br)cc1`, 20.5% (inactive).
Same read-out and setting: with `O=C(Nc1ccc(CN2CCOCC2)cc1)c1ccc(N2CCCC2)c([N+](=O)[O-])c1` the figure was -12.7% (inactive); with `CCOc1ccc(CCNC(=O)c2cc(-c3ccccc3)c(N3CCOCC3)s2)cc1OCC`, 5.68% (inactive).
In the case of `O=C(O)[C@H]1CCCC[C@H]1C(=O)Nc1ccc(Nc2ccccc2)cc1`, the IC50 is 3.86 µM (active).
For `COc1ccc(C(=O)Nc2ccc3c(c2)CCCN3C(=O)c2cccs2)c(OC)c1`, the “inhibition” value was 3.63% (inactive).
As for `NC(=O)Nc1ccc(Nc2ccccc2)cc1`, the half-maximal inhibitory concentration (IC50) was 4.72 µM (active).
Consider `Cc1cc(C)nc(SSc2nc(C)cc(C)n2)n1`, for which the “inhibition” value was -11% (inactive).
For the molecule `Cc1ccsc1/C=C1/C(=O)NN(c2ccccc2)C1=O`, the concentration for half-maximal inhibition (IC50) was 1.75 µM (active).
Take `CCCNC(=O)c1ccc(CNc2c(N3CCC(C(=O)OCC)CC3)c(=O)c2=O)cc1`: the “inhibition” value was -20.8% (inactive).
As for `CCCCNC(=O)c1onc(CCl)c1C(=O)OC`, the “inhibition” value was 8.49% (inactive).
Turning to `O=C(/C=C/c1ccc(O)c(O)c1)c1ccccc1O`, the half-maximal inhibitory concentration (IC50) was 6.57 µM (active).
Same read-out and setting: the figure for `COc1cc(/C=N/NC(=O)c2nnn(-c3nonc3N)c2-c2cccs2)ccc1O` is 3.94 µM (active).
In the case of `N#Cc1ccsc1NC(=O)CN1CCN(c2ccc(O)cc2)CC1`, the IC50 is 6.3 µM (active).
For the molecule `COC(=O)c1ccccc1-n1c(C)nc(=O)c(-c2ccccc2)c1C`, the “inhibition” value is 10.8% (inactive).
In the case of `O=C(c1cccc(-c2ccc(O)cc2)c1)N1CCOCC1`, the IC50 is 4.07 µM (active).
On the same count and under the same terms, the figure for `CCN(CC)c1ccc(NC(=S)NC(=O)C2CCC2)cc1` is 7.07 µM (active).
On to `C/C(=N/NS(=O)(=O)c1cccc([N+](=O)[O-])c1)c1c[nH]c2ccccc12`, for which the half-maximal inhibitory concentration (IC50) is 9.39 µM (active).
Take `CCOC(=O)c1ccc(-c2c(-c3ccc4c(c3)OCO4)noc2-c2ccsc2)cc1F`: the “inhibition” value was -33.2% (inactive).
Still for that read-out and setting: the figure for `C/C(=N\NC(=O)CSCc1ccc([N+](=O)[O-])cc1)c1ccccc1` is -42.9% (inactive); for `COc1ccccc1C(C)NS(=O)(=O)c1cccs1` (stereo unspecified) it is 1.27% (inactive).
Regarding `N#CC1=C2SCN(Cc3ccccc3)CN2C(=O)CC1c1cccs1` (stereo unspecified), the “inhibition” value is 17.8% [at 25 µM] (inactive).
Same read-out and setting: the figure for `O=C1CCN(Cc2ccc(O)cc2)CCN1[C@H](CO)Cc1ccccc1` is -10.6% (inactive).
Turning to `O=C(O)CCNc1ccc(NCCC(=O)O)c2c1C(=O)c1ccccc1C2=O`, the 50% inhibitory concentration (IC50) was 7.52 µM (active).
Still for that read-out and setting: the figure for `CCOc1cc(NC2CS(=O)(=O)CC2O)c(OCC)cc1NC(=O)c1ccccc1` (stereo unspecified) is 4.18 µM (active); for `COCCCn1c(=O)c2ccccc2n2c(=S)[nH]nc12` it is 8.77 µM (active); for `O=c1c(C(c2c(O)nc3n(c2=O)CCS3)c2cccc3ccccc23)c(O)nc2n1CCS2` it is 20.9 µM (active).
On the same count and under the same terms, with `CCOc1cc(/C=N/NC(=O)CCn2nnc3ccccc32)ccc1O` the figure was 3.32 µM (active).
With `O=C(O)c1ccc(COc2ccccc2C=C2C(=O)c3ccccc3C2=O)cc1`, the “inhibition” value is 15.4% (inactive).
With `Cc1c(N=C2C=C(Br)C(=O)C(Br)=C2)c(=O)n(-c2ccccc2)n1C`, the IC50 is 50.9 µM (active).
Turning to `Cc1sc(NC(=O)C2C3CCC(O3)C2C(=O)O)c(C(=O)OC(C)C)c1-c1ccc(Cl)cc1` (stereo unspecified), the “inhibition” value is 3.87% (inactive).
For the molecule `CC12CCC(C/C1=N/O)C2(C)C` (stereo unspecified), the “inhibition” value was -1.49% (inactive).
In the case of `CC(C)(C)c1cc[n+](C2=C([O-])c3ccccc3C(=O)/C2=N\S(=O)(=O)c2ccccc2)cc1`, the “inhibition” value is -13.2% (inactive).
Take `CC(=O)c1cccc(S(=O)(=O)N2CCCC(c3nc(-c4ccc(C)o4)no3)C2)c1` (stereo unspecified): the “inhibition” value is 3.94% (inactive).
